# Active and inactive are the calls of the source. How the calls were made is not given here.
# System: HIV-1 nucleocapsid protein NCp7 (binding to TG oligonucleotide)
# Assay: HIV Nucleocapsid (AID 346);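 further: potency is for inhibitors that block NC binding and lower polarization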
# Details: HIV-1 NC / fluorescein-TGTGTGTG probe, fluorescence polarization
# Method in brief: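 Inhibition of nucleocapsid binding to single-stranded 5'-TGTGTGTG probe (10 nM) was measured by fluorescence polarization after 1 hr at room temperature with 100 nM protein under high-salt, zinc-containing, reducing conditions.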
# Potency means the concentration at half of the fitted maximal effect.
row,SMILES,Potency
1,CN1CCN(c2ncc3nc(-c4cc(F)cc(F)c4)c(=O)n(C4CC4)c3n2)CC1,> 20 µM (inactive)
2,Cc1noc(C)c1-c1nccc(N(C)Cc2ccco2)n1,> 20 µM (inactive)
3,COc1ccccc1CNc1nc(-c2ccoc2)nc2ccccc12,> 20 µM (inactive)
4,COc1ccc2[nH]cc(CCNc3cc(-c4ccoc4)ncn3)c2c1,> 20 µM (inactive)
5,CN(C)c1ncc2nc(-c3ccccc3)c(=O)n(CCc3ccccc3)c2n1,> 20 µM (inactive)
6,Cn1cccc1C(=O)N1CCC2(CCCN(Cc3ccncc3)C2)CC1,> 20 µM (inactive)
7,CN(C)c1ccc(-c2cncnc2NCCN2CCOCC2)cc1,> 20 µM (inactive)
8,COc1ccc(-c2nc3cnc(Nc4cccc(OC)c4)nc3n(CCC#N)c2=O)cc1,> 20 µM (inactive)
9,Cn1cccc1C(=O)N1CCC2(CC1)CCN(c1ccc(-c3ccccc3)cc1)CC2,> 20 µM (inactive)
10,O=S(=O)(c1ccccc1)N1CCC[C@@]2(CCN(c3ccccc3)C2)C1,> 20 µM (inactive)
11,O=c1c(CCc2ccccc2)nc2cnc(Oc3ccccc3)nc2n1C[C@H]1CCCO1,> 20 µM (inactive)
12,O=c1c(-c2ccc(F)cc2)nc2cnc(N3CCOCC3)nc2n1-c1ccccc1,> 20 µM (inactive)
13,CS(=O)(=O)Nc1cccc(-c2cc(Nc3ccccc3)ncn2)c1,> 20 µM (inactive)
14,Fc1ccc(Nc2ncncc2-c2ccccc2C(F)(F)F)cc1,> 20 µM (inactive)
15,CC(=O)N1CCC[C@@]2(CCN(C(=O)Nc3cccc(C#N)c3)C2)C1,> 20 µM (inactive)
16,Cc1ccccc1-c1nccc(Nc2ccc(F)cc2)n1,> 20 µM (inactive)
17,Cc1nc2cnc(Oc3cccc(Cl)c3)nc2n(CCC#N)c1=O,> 20 µM (inactive)
18,COCCNc1ncnc2ccc(-c3ccccc3C)cc12,> 20 µM (inactive)
19,COc1ncc2nc(-c3ccc(F)cc3)c(=O)n(CCc3ccccc3)c2n1,> 20 µM (inactive)
20,COc1ccc(NC(=O)N2CC[C@@]3(CCCN(C(=O)c4ccncc4)C3)C2)cc1,> 20 µM (inactive)
21,CC(C)NC(=O)N1CCC2(CC1)CCN(C(=O)c1ccncc1)CC2,> 20 µM (inactive)
22,COc1cccc(Cn2c(=O)c(-c3cccc(C#N)c3)nc3cnc(Nc4ccccc4)nc32)c1,0.198 µM (active)
23,COc1ccc2[nH]cc(CCNc3ccnc(-c4ccccc4C(F)(F)F)n3)c2c1,> 20 µM (inactive)
24,CCNc1ncc2nc(-c3cccs3)c(=O)n(Cc3ccc(F)cc3)c2n1,> 20 µM (inactive)
25,FC(F)(F)c1ccccc1-c1ccc2ncnc(NCCN3CCOCC3)c2c1,> 20 µM (inactive)

# Reference: PubChem BioAssay (NCATS)
